# A selection: hits, their analogues and other compounds. The true share with any hit is near 3.5%.
# MITF primary – human MITF inhibition, primary screen; AlphaScreen MITF homodimerization, bead proximity signal; AID 1259374; inhibition, % at 2.6 µM; O75030; hit rate 0.91% among 650,000; in the data active means inhibition above about 50%
# GPR151 activ – human GPR151 activation. activation, % at 11.2 µM. Q8TDV0. PathHunter beta-arrestin GPR151 cells, luminescence. AID 1508602. hit rate 1% among 650,000; in the data active means activation above about 4.9%
# Target sequence (Q8TDV0 whole entry, looked up): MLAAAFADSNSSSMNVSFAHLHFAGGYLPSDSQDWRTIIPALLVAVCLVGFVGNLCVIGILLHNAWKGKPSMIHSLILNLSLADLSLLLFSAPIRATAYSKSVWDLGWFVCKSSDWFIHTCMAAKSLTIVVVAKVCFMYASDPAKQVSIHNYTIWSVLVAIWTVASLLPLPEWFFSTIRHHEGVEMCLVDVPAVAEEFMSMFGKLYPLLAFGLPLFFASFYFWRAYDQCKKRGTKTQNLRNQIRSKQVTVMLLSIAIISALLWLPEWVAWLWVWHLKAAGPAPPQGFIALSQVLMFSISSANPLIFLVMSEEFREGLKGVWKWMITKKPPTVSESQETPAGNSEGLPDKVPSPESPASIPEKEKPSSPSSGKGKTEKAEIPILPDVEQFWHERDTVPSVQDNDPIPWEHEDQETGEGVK
# TEAD-YAP inh – TEAD-YAP interaction inhibition; HEK-TIYL cells, TEAD-Gal4/YAP UAS-luciferase luminescence; inhibition, % at 9.12 µM; hit rate 1.4% among 640,000; AID 1259422; in the data active means inhibition above about 32%
# FBW7 activator – activators of human E3 ligase FBW7 | Q969H0 | AlphaScreen FBW7–phospho-cyclin E peptide binding, activator screen | normalized activity (activation), % at 26.1 µM | hit rate 0.13% among 650,000; in the data active means normalized activity above about 1.9%;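 further: purified mutant Fbw7 with reduced substrate affinity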
# MITF inh conf – confirmation of human MITF inhibitors; shares compounds with MITF primary; AlphaScreen MITF homodimerization, biotin/His-MITF beads; inhibition, % at 2.6 µM; hit rate 16% among 4,700; AID 1259372;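 active means inhibition above a cutoff derived from the DMSO control wells, cut at about 28% in these data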;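 further: inhibitors lower the bead chemiluminescence by keeping MITF from dimerizing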
# AS interf DR – AlphaScreen optical interference, dose response counter-screen; shares compounds with MITF primary; AlphaScreen optical interference counterscreen, cell-free; IC50, µM; hit rate 6% among 480; AID 1259373; call rule not given here
# AlphaScreen intf2 – optically interferes with AlphaScreen signal; shares compounds with MITF primary; LysRS AlphaScreen counterscreen, signal interference, triplicate; inhibition, % at 2.6 µM; hit rate 7.6% among 4,700;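 active means inhibition above a cutoff derived from the DMSO control wells, cut at about 30% in these data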
# Numbers stand for hits; . = inactive; / = no result shown.
SMILES,MITF primary,GPR151 activ,TEAD-YAP inh,FBW7 activator,MITF inh conf,AlphaScreen intf2,others
O=C1CN(C(=O)COC(=O)c2c3c(nc4ccccc24)CCC3)c2ccccc2N1,72,.,.,.,.,.,
COc1cccc(CNc2cccc(C)c2)c1OC,78.4,.,.,.,.,.,
COc1cc(CN2CCN(Cc3cccc4ccccc34)CC2)c([N+](=O)[O-])cc1OC,70,.,.,.,.,.,
c1ccc(OCCNCCN2CCOCC2)cc1,.,.,.,.,/,/,
O=C(NCCNC(=O)c1cncc(O)c1)c1cncc(O)c1,.,.,.,.,/,/,
CN(C)CCCNC(=O)c1cccc(CN(C(=O)c2nc3ccc(-c4cn[nH]c4)cc3s2)C2CC2)c1,60,.,.,.,50,.,AS interf DR=.
COCCSc1nnc(-c2cnccn2)n1C,75,.,.,.,.,.,
Cc1ccc(S(=O)(=O)NCCOC23CC4CC(CC(C4)C2)C3)cc1C,.,.,.,.,/,/,
Cc1ccc2c(c1)c(=O)c1ccccc1n2CC(=O)Nc1ccc(F)cc1F,77.4,.,.,.,.,.,
CC(C)(C)CNC(=O)c1cnc2scc(-c3ccc(Cl)cc3)n2c1=O,.,.,.,.,/,/,
Cc1cc(Cl)c(OCCN2CCNCC2)c(Br)c1,76,.,.,.,.,.,
O=C1CSC(=O)N1CC(O)COc1cccc2ccccc12 (stereo not given),89,.,.,.,.,.,
OC[C@H]1OC([S-])[C@H](O)[C@@H](O)[C@@H]1O.[Au+] (stereo not given in full),86,.,.,.,73,.,AS interf DR=.
O=C(Nc1ccc(O)c(-c2nc3ccccc3s2)c1)c1ccc([N+](=O)[O-])s1,.,.,.,.,/,/,
C=CCc1ccccc1OCc1nnc(NC(=O)Cc2ccccc2)s1,.,.,.,.,/,/,
CCOc1ccc(CN2CCC(N3CCCC(C)C3)CC2)cc1 (stereo not given),52.7,.,.,.,.,.,
CCOC(=O)c1cc2c(c(CSc3nc4ccccc4c(=O)n3CCc3ccccc3)c1)OCOC2,69,.,.,.,.,.,
CCn1c2ccccc2c2cc(CN3CCN(Cc4ccc(C(F)(F)F)cc4)CC3)ccc21,54,.,.,.,.,.,
COc1cc(/C=C2\C(=O)ON=C2c2ccccc2)ccc1OCc1ccc(Cl)cc1,.,.,.,.,/,/,
CCOC(=O)c1cc(-c2ccccc2)n(CCCN2CCOCC2)c1C,.,.,.,.,/,/,
Ic1ccc(OCCNC2CCCC2)cc1,59,.,.,.,.,.,
Cc1ccc(OCCCCN2CCNCC2)c(Br)c1,55.5,.,.,.,.,.,
O=C(Oc1ccc([N+](=O)[O-])c2cccnc12)c1ccc(F)cc1,60.2,.,.,.,66.4,100.1,
CCOC(=O)c1ccc(NC2=C(N3CCOCC3)C(=O)c3ccccc3C2=O)cc1,.,.,.,.,/,/,
OC1CCC(Nc2nccn3c(-c4ccc(F)cc4)cnc23)CC1 (stereo not given),.,.,.,.,/,/,
SMILES,MITF primary,GPR151 activ,TEAD-YAP inh,FBW7 activator,MITF inh conf,AlphaScreen intf2,others
COc1cccc(-c2ccc(=O)n(CC(=O)NCC3CCCO3)n2)c1 (stereo not given),50.5,.,.,.,.,.,
COc1ccc(S(=O)(=O)CCC(=O)N2CCN(c3cccc(C)c3C)CC2)cc1,63,.,.,.,.,.,
COc1ccc(OC)c(S(=O)(=O)N(C)CC(=O)Nc2ccccc2F)c1,51,.,.,.,.,.,
COc1cc(Br)cc(C=Nc2ccc3[nH]ncc3c2)c1O,.,.,.,.,/,/,
O=[N+]([O-])c1ccccc1S(=O)(=O)N1CCN(C2CCCCC2)CC1,51,.,.,.,.,.,
COc1ccc(CCNC(=O)CN2CCC(c3nnc(C(C)C)o3)CC2)cc1OC,.,.,.,.,/,/,
CC1=C([N+](=O)[O-])CS(=O)(=O)/C1=C\c1ccccc1,.,.,.,.,/,/,
COc1ccc(C(=O)Nn2c(C3CC3)nc3ccccc3c2=O)cc1,.,.,.,.,/,/,
O=C1CC(c2cccc([N+](=O)[O-])c2)C2=C(CCCC2=O)N1 (stereo not given),.,.,.,.,/,/,
CC(Oc1ccccc1)C(=O)Nc1ccccc1Br (stereo not given),.,.,.,.,/,/,
O=c1c2ccccc2nc(SCc2ccc(Cl)cc2)n1Cc1ccc2c(c1)OCO2,.,.,.,.,/,/,
COc1cc(CN2CCN(Cc3ccc(F)cc3)CC2)cc2c1OCO2,76,.,.,.,.,.,
C#CCNc1c(C)c(C)nc2ncnn12,68,.,.,.,.,.,
CN(C)CCCN(CCCN(C)C)Cc1ccc(Br)cc1,54,.,.,.,.,.,
COC(=O)c1c(C)[nH]c(C(=O)/C(C#N)=C/c2ccco2)c1C,.,.,.,.,/,/,
O=C(N/N=C/c1cc(Br)c(Br)s1)c1ccncc1,.,.,.,.,/,/,
CCOc1cc(CN2CCN(S(=O)(=O)c3ccccc3[N+](=O)[O-])CC2)ccc1OC,66,.,.,.,.,.,
COC(=O)CCN1CCN(S(=O)(=O)c2ccccc2Br)CC1,84.6,.,.,.,.,.,
COc1ccccc1CN1CCC(C(=O)N2CCN(Cc3ccccc3)CC2)CC1,52,.,.,.,.,.,
COC(=O)c1c(NC(=O)CSc2nnc3cc(C)c4ccccc4n23)sc2c1CCC(C)C2 (stereo not given),.,.,.,.,/,/,
CCCc1nnc(NC(=O)CN2C(=O)C3C4C=CC(C4)C3C2=O)s1 (stereo not given),58,.,.,.,.,.,
CCOc1ccc(CN2CCN(Cc3ccc(OCC)cc3)CC2)cc1,51,.,.,.,.,.,
CC1CC(C)CN(C(=O)c2cccc3c2-c2ccccc2C3=O)C1 (stereo not given),66,.,.,.,.,.,
O=C(NCC1Cc2cc(-c3cncnc3)ccc2O1)C1CCCN(c2ccccn2)C1 (stereo not given),.,.,.,.,/,/,
COc1cc(C2NC(=O)c3c(sc4c3CCN(C)C4)N2)ccc1O (stereo not given),.,.,.,.,/,/,
SMILES,MITF primary,GPR151 activ,TEAD-YAP inh,FBW7 activator,MITF inh conf,AlphaScreen intf2,others
Cc1c(NC(=O)c2cc(F)cc(F)c2)c(=O)n(-c2ccccc2)n1C,.,.,.,.,/,/,
COCCNC(=O)C(c1ccco1)N(C(=O)Cn1nnc2ccccc21)c1ccc(C)cc1 (stereo not given),.,.,.,.,/,/,
NNC(=O)C(=O)NNc1ccccn1,70,.,.,.,74,101,
Cc1c(C(=O)Nc2c(F)cc(F)cc2Br)sc2ncn(CC(=O)N3CCOCC3)c(=O)c12,.,.,.,.,/,/,
COc1cc(CN2CCN(CCO)CC2)cc(Br)c1O,67.3,.,.,.,.,.,
COC(=O)c1ccc(-n2c(C)cc(C(=O)COC(=O)c3ccccc3C=O)c2C)cc1,.,.,.,.,/,/,
COc1ccc(NCC(=O)n2nc(C)cc2C)cc1,.,.,.,.,/,/,
O=C(c1ccc(F)cc1)N1CCN(Cc2ccncc2)CC1,63,.,.,.,.,.,
Clc1ccccc1Cn1nnc2c(NCc3cccs3)ncnc21,.,.,.,.,/,/,
COc1nccnc1NS(=O)(=O)c1ccc(NC(=O)c2ccc([N+](=O)[O-])c(C)c2)cc1,59.2,.,.,.,34.3,.,AS interf DR=.
O=C(CNC1CCCCCC1)Nc1ccc(C(=O)N2CCCCC2)cc1,.,.,.,.,/,/,

# High-throughput results (PubChem BioAssay)
